In PubChem BioAssay:

assay: binders of probe aHhip on microarray, primary screen, stem cell growth factor project, biochemical, small-molecule microarray, fluorescence 635/667 (AID 1087); settings: higher = more signal;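 also: score merges spot fluorescence at 667nm with spot signal to noise ratio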

SMILES | composite z-score
COc1cc2c(cc1OC)CN(C(=O)[C@@H]1[C@H]3C(=O)O[C@H](c4ccccc4)[C@H](c4ccccc4)N3[C@H](c3ccc(OCCO)cc3)[C@@]13C(=O)Nc1ccc(C#CC4(O)CCCCCC4)cc13)CC2 | -0.6
C=C(/C(=C/C[C@H](OC(C)=O)c1cccc(OCCO)c1)c1cnc2ccccc2c1)C(C)C | -0.0618
OCCCC1=CC(c2ccc(CN3CCCC3)cc2)N(Cc2sc3ccccc3c2Cl)CC1 (configuration not stated) | 0.535
CCOC(=O)C[C@H]1[C@H](OC(=O)c2ccccc2-c2ccccc2)[C@@H](NC(=O)C2CCCCC2)c2cc(OCCCO)ccc2N1C(=O)Cc1ccc(OC)cc1 | -0.12
CN1C(=O)C2C=CC(C(O)c3cccc4ccccc34)N(N3CCCCC3)C2C1=O (configuration not stated) | 0.0873
CC1=C([C@H](O)CCc2ccccc2)[C@H](CO)[C@@H]2C(=O)N(C)C(=O)[C@@H]2C1 | -0.137
O=C1O[C@@H](c2ccccc2)[C@@H](c2ccccc2)N2[C@@H](c3ccc(OCCO)cc3)[C@]3(C(=O)Nc4ccccc43)[C@@H](C(=O)O)[C@H]12 | -0.407
C=C(/C(=C/C[C@@H](OC(C)=O)c1cccc(OCCO)c1)c1cc(C(=O)OC)ccc1OC)C(C)C | 0.0373
CCOC(=O)C[C@H]1[C@H](OC(=O)c2cc3ccccc3oc2=O)[C@@H](NC(=O)c2ccc(-c3ccccc3)cc2)c2cc(OCCCO)ccc2N1C(=O)c1ccc2ccccc2n1 | -0.0994
CC[C@H]1C2=C3C(CC[C@H]4C(OCc5ccc(F)cc5C(F)(F)F)OC[C@](C)([C@@H]34)N(C(=O)OC(C)(C)C)C2)C(COC)C1COC (some centres not stated) | -0.329
C=CCOC(=O)[C@H]1[C@@H]2C(=O)O[C@@H](c3ccccc3)[C@@H](c3ccccc3)N2[C@@H](c2ccc(OCCOC(=O)[C@H]3C[C@H]4C(=O)N[C@@H](CCCCNC(C)=O)C(=O)N4[C@H]3c3ccc(O)cc3)cc2)[C@]12C(=O)Nc1ccccc12 | -0.0994
[N-]=[N+]=Nc1ccccc1[C@@H]1OC(c2ccc(OCCCO)cc2)=N[C@]1(Cc1ccccc1)C(=O)NCC(O)CO (some centres not stated) | 0.28
COc1ccc(C(O)C2C=CC3C(=O)N(c4ccccc4)C(=O)C3N2Nc2ccc([N+](=O)[O-])cc2)cc1 (configuration not stated) | -0.149
O=C1OCC=C[C@H]2OC34C=CCN(Cn5nnc6ccccc65)C(=O)[C@H]3N(CCCO)C(=O)[C@@H]4[C@@H]12 (some centres not stated) | -0.0618
CCC[C@@H]1C[C@@]1(CCC)[C@@H](NC(=O)OCc1ccccc1)c1ccc(-c2ccccc2)cc1 | 3.09
CC(C)(C)OC(=O)CC[C@@]1(C(=O)NCc2ccccc2)N=C(c2ccc(OCCCO)cc2)O[C@@H]1c1ccccc1N=[N+]=[N-] | 0.0115
COCCCNC(=O)[C@]1(CCS(=O)(=O)c2ccccc2)N=C(c2ccc(OCCCO)cc2)O[C@@H]1c1ccccc1CN=[N+]=[N-] | -0.0518
C=C(COC)/C(=C/C[C@H](OC(=O)c1ccncc1)c1ccccc1OCCO)c1cnc2ccccc2c1 | -0.242
O=C(NCC(F)(F)F)[C@@H]1c2ccccc2C(=O)N(Cc2cc(F)cc(C(F)(F)F)c2)[C@H]1c1ccc(CO)cc1 | -0.218
Cc1ccccc1C(O)C1C=CC2C(=O)N(C)C(=O)C2N1N(c1ccccc1)c1ccccc1 (configuration not stated) | 0.0077
COCCOC(=O)N1C(=O)[C@@]2(c3cc(C#CC4=CCCCC4)ccc31)[C@H](C(N)=O)[C@H]1C(=O)O[C@H](c3ccccc3)[C@H](c3ccccc3)N1[C@@H]2c1ccccc1OCCO | 0.388
C[N+](C)(C)CCCCCCNC(=O)[C@H]1C[C@H]2C(=O)NCC(=O)N2[C@H]1c1ccc(O)cc1 | -0.744
O=C1OCC=C[C@H]2OC34C=CCN(Cc5ccccc5)C(=O)[C@H]3N(CCCCCCO)C(=O)[C@@H]4[C@@H]12 (some centres not stated) | -0.249
COc1ccc(-c2nc(-c3ccccc3)c3c(c2C)CO[Si]3(C(C)C)C(C)C)cn1 | 0.176
COCCOC(=O)N1C(=O)[C@@]2(c3cc(C#CC4(O)CCCCCC4)ccc31)[C@H](c1ccc(O)cc1)N1[C@H](c3ccccc3)[C@H](c3ccccc3)OC(=O)[C@H]1[C@@H]2C(=O)NC[C@H](O)c1ccccc1 | 0.176
[N-]=[N+]=NCc1ccccc1C[C@@]1(C(=O)NCc2ccccc2)N=C(c2ccc(OCCCO)cc2)O[C@@H]1c1ccccc1N=[N+]=[N-] | 0.143
[N-]=[N+]=NCc1ccccc1C[C@@]1(C(=O)N2CCOCC2)N=C(c2ccc(OCCCO)cc2)O[C@@H]1c1ccccc1 | 0.0749
